Assay results reported in PubChem BioAssay (NCI).
Compounds without any hit were thinned out: in the full panel of roughly 83,000, 20% have a hit.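 Testing used 96-well plates and a 48-hour single-concentration exposure. Example: -40 means 40% of the starting cells died.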 Unmarked numbers belong to inactive results. The source made the active and inactive calls. Rule for the calls: active = growth percent below 10; inactive = the rest.

What follows are compounds tested on TK-10 renal (assay: NCI-60 one-dose screen, 48 h (100 = growth as untreated, 0 = no growth, -100 = all killed)). Details: 10 µM unless noted.

SMILES | growth
CN(C)c1ccc(C2Nc3ccccc3-n3cccc32)cc1 (stereo not given) | 55.7%
Nc1nc2c(c3ncccc13)C(c1cccc(Br)c1)Cc1ncccc1-2 (stereo not given) | 35.2%
O=[N+]([O-])c1cccc(-c2nc3sccn3c2-c2ccnc(NCCCNS(=O)(=O)c3ccc(F)cc3)n2)c1 | 44.6%
COc1ccc(-n2c(C)nc3c(c(C)nn3-c3ccccc3)c2=O)cc1 | 55.4%
COc1ccc(-n2cc(-c3ccccc3)c3c(SCC(=O)N/N=C/c4ccc([N+](=O)[O-])cc4)ncnc32)cc1 | 108%
Nc1c(C(=O)Nc2ccccc2)sc2nc3c(cc12)CN(CCc1ccccc1)CC3 | 113%
CCOC(=O)c1c2ncccc2n2c(=O)n(-c3ccc(Cl)cc3)nnc12 | 154%
CCN(CC)CCCC(C)Nc1ccnc2c(OC)cccc12 (stereo not given) | 120%
OC(c1cccc(C(F)(F)F)c1)c1cnccc1NC1CCCCCC1 (stereo not given) | 60.4%
NC(=S)N/N=C/c1cc(-c2cccc(N)c2)ccn1 | 46.6%
COc1ccc(CCN2CCCn3c2nc2ccccc2c3=O)cc1 | 69.3%
O=C(/C=C\c1cccc([N+](=O)[O-])c1)c1ccccc1 | 68.1%
CCOC(=O)C(Cc1cc(I)c(O)c(I)c1)NC(=O)c1ccccc1 (stereo not given) | 88.4%
COc1cc(C#N)cc(OC)c1OCCN(CCOc1c(OC)cc(C#N)cc1OC)S(=O)(=O)c1ccc(C)cc1 | 140%
CN1CCN(Cc2ccc(NC(=O)c3cncc(C#Cc4cncc5nccnc45)c3)cc2C(F)(F)F)CC1 | 96%
Nc1nc(-c2ccc(F)cc2)cc(-c2cnn(-c3ccccc3)n2)n1 | 121%
CC(=O)C1=C(O)C=C2Oc3c(C(=O)/C=C/c4ccccc4)c(O)c(C)c(O)c3[C@]2(C)C1=O | 33.6%
COc1ccc(C/C(C)=C(\c2ccc(OCCN3CCCCCC3)cc2)c2ccc(OC(=O)C3CCCCC3)cc2)cc1 | 86.4%
O=[N+]([O-])c1cccc(-c2nc3sccn3c2-c2ccnc(NCCCNS(=O)(=O)c3ccc(Br)cc3)n2)c1 | 102%
CCOC(=O)/C=C/C(=O)[C@H](CC(C)C)NC(=O)[C@H](Cc1ccccc1)NC(=O)OCc1ccccc1 | 50.1%

SMILES | growth
Cc1cc2cc3cc(C)c(N(C)C)cc3nc2cc1N(C)C | -14.6% (active)
C=C1CCC2C3(C)COC(C)(C)OC3CCC2(C)C1C/C=C1/C(=O)OCC1OC(C)=O (stereo not given) | 68.7%
C=C1CC2(OC1=O)C(=O)N(CCCCCCCCCCCCN1C(=O)C3(CC(=C)C(=O)O3)c3ccccc31)c1ccccc12 (stereo not given) | 96.1%
O=C1c2cccnc2C(=O)c2c1c(C(=O)OCCN1CCCCC1)c1ccccn21 | -14.3% (active)
COc1ccccc1N1CCN(CCn2c(=O)c3c(c4ccccc4n3C)n(C)c2=O)CC1 | 78.9%
C/C(=C(/c1ccc(O)cc1)c1ccc(OCCN(C)C)cc1)c1ccccc1 | 81.5%
CCOC(=O)c1c2c(n3ccc(NC(=O)CCN4CCOCC4)cc13)C(=O)c1ncccc1C2=O | 47%
Cc1cc(=O)oc2cc(Oc3nc(-c4cccs4)cn4c(-c5cccs5)cnc34)ccc12 | 53.9%
CC(C)[C@@H]1CC[C@]2(C(=O)NCCCCN=C(N)N)CC[C@]3(C)[C@H](CC[C@@H]4[C@@]5(C)CCC(=O)C(C)(C)[C@@H]5CC[C@]43C)[C@@H]12 | 88.7%
Oc1cc(O)c2c(=S)cc(-c3ccc(Cl)cc3)oc2c1 | 58.9%
COc1ccc(-c2cn3c(-c4ccc(OC)cc4)cnc3c(Oc3ccc4c(C)cc(=O)oc4c3)n2)cc1 | 35.7%
CN1CCN(Cc2ccc(NC(=O)c3[nH]ncc3Nc3ccnc4ccsc34)cc2)CC1 | 58.6%
Nc1nc2ccc(-c3nc4ccc5[nH]ncc5c4c4c3CCC4)cc2s1 | 22.3%
Oc1ccc2c(=S)cc(-c3ccc(Br)cc3)oc2c1O | 103%
Clc1cccc(Nc2nc(Nc3cnc4ccccc4c3)c3[nH]cnc3n2)c1 | 114%
COc1ccc(-c2cc(NC(=O)Nc3ccc(O)cc3)no2)cc1 | 96.9%
CC(=O)CC(C)(C)c1ccc(Cl)cc1 | 114%
O=C1C2CC=CCC2C(=O)N1CNc1ccc(Cl)cc1 (stereo not given) | 107%
CN1CCN(Cc2ccc(NC(=O)c3[nH]ncc3Nc3ncnc4c3CCC4)cc2)CC1 | 2.4% (active)

Each compound was assayed on ACHN renal in the same assay as above. Details: 10 µM unless noted.

SMILES | growth
O=[N+]([O-])c1cccc(-c2nc3sccn3c2-c2ccnc(NCCCNS(=O)(=O)c3ccc(F)cc3)n2)c1 | 5.38% (active)
COc1ccc(-n2c(C)nc3c(c(C)nn3-c3ccccc3)c2=O)cc1 | 29.2%
Nc1c(C(=O)Nc2ccccc2)sc2nc3c(cc12)CN(CCc1ccccc1)CC3 | 95.3%
CCOC(=O)c1c2ncccc2n2c(=O)n(-c3ccc(Cl)cc3)nnc12 | 77.9%
CCN(CC)CCCC(C)Nc1ccnc2c(OC)cccc12 (stereo not given) | 122%
OC(c1cccc(C(F)(F)F)c1)c1cnccc1NC1CCCCCC1 (stereo not given) | 43.9%
NC(=S)N/N=C/c1cc(-c2cccc(N)c2)ccn1 | 7.92% (active)
COc1ccc(CCN2CCCn3c2nc2ccccc2c3=O)cc1 | 40.4%
O=C(/C=C\c1cccc([N+](=O)[O-])c1)c1ccccc1 | -50.1% (active)
Nc1nc(-c2ccc(F)cc2)cc(-c2cnn(-c3ccccc3)n2)n1 | 100%
CC(=O)C1=C(O)C=C2Oc3c(C(=O)/C=C/c4ccccc4)c(O)c(C)c(O)c3[C@]2(C)C1=O | 48.2%
COc1ccc(C/C(C)=C(\c2ccc(OCCN3CCCCCC3)cc2)c2ccc(OC(=O)C3CCCCC3)cc2)cc1 | 80.8%
O=[N+]([O-])c1cccc(-c2nc3sccn3c2-c2ccnc(NCCCNS(=O)(=O)c3ccc(Br)cc3)n2)c1 | 46.7%
CCOC(=O)/C=C/C(=O)[C@H](CC(C)C)NC(=O)[C@H](Cc1ccccc1)NC(=O)OCc1ccccc1 | 47.5%
Cc1cc2cc3cc(C)c(N(C)C)cc3nc2cc1N(C)C | 39.1%
C=C1CCC2C3(C)COC(C)(C)OC3CCC2(C)C1C/C=C1/C(=O)OCC1OC(C)=O (stereo not given) | 24.3%
O=C1c2cccnc2C(=O)c2c1c(C(=O)OCCN1CCCCC1)c1ccccn21 | -66% (active)
C/C(=C(/c1ccc(O)cc1)c1ccc(OCCN(C)C)cc1)c1ccccc1 | 89.2%
COc1ccc(-c2cn3c(-c4ccc(OC)cc4)cnc3c(Oc3ccc4c(C)cc(=O)oc4c3)n2)cc1 | 58.1%
CN1CCN(Cc2ccc(NC(=O)c3[nH]ncc3Nc3ccnc4ccsc34)cc2)CC1 | 13.5%
Oc1ccc2c(=S)cc(-c3ccc(Br)cc3)oc2c1O | 13.9%
